Outcome and AC50 data for three compounds are collected here from PubChem BioAssay (EPA / NIEHS).

Read-out in test [1]: Interferon-gamma inducible Protein 10 (IP10), CXCL10 (gene 3627)
The experiment in a line: BSK_hDFCGF_IP10: BioMAP Diversity Plus: hDFCGF Assay for Interferon-gamma inducible Protein 10 (IP10) Biomarker Activity (AID 2283053). Particulars: primary human foreskin fibroblasts; actives raise or lower the signal. The method, boiled down: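 Human foreskin fibroblast primary cells (hDFCGF system) were dosed with chemical and assayed at 24 h; IP-10 measured by ELISA. Activity fitted bidirectionally relative to DMSO negative control as baseline.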

Read-out in test [2]: Urokinase-type plasminogen activator receptor (uPAR), PLAUR (gene 5329)
The experiment in a line: BSK_CASM3C_uPAR: BioMAP Diversity Plus: CASM3C Assay for Urokinase-type plasminogen activator receptor (uPAR) Biomarker Activity (AID 2283054).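 Further: cell-surface uPAR protein level quantified by ELISA.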 Particulars: primary human coronary artery smooth muscle cells; actives raise or lower the signal.

Read-out in test [3]: Vascular cell adhesion molecule 1 (VCAM1), VCAM1 (gene 7412)
The experiment in a line: BSK_CASM3C_VCAM1: BioMAP Diversity Plus: CASM3C Assay for Vascular cell adhesion molecule 1 (VCAM1) Biomarker Activity (AID 2283055).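 Further: VCAM-1 protein level quantified by ELISA on the cells.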 Particulars: primary human coronary artery smooth muscle cells; actives raise or lower the signal.

Read-out in test [4]: Collagen III, COL3A1 (gene 1281)
The experiment in a line: BSK_hDFCGF_CollagenIII: BioMAP Diversity Plus: hDFCGF Assay for Collagen III Biomarker Activity (AID 2283056). As to conditions: primary human foreskin fibroblasts; actives raise or lower the signal. The method, boiled down:
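hDFCGF primary human dermal fibroblasts; 24 h chemical exposure; collagen III by ELISA; bidirectional curve fit vs DMSO baseline (gain or loss of signal).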

Read-out in test [5]: Epidermal growth factor receptor (EGFR), EGFR (gene 1956)
The experiment in a line: BSK_hDFCGF_EGFR: BioMAP Diversity Plus: hDFCGF Assay for Epidermal growth factor receptor (EGFR) Biomarker Activity (AID 2283057). Particulars: primary human foreskin fibroblasts; actives raise or lower the signal. The method, boiled down:
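Primary human foreskin fibroblasts were exposed to compound for 24 h, after which cell-surface EGFR was quantified by ELISA. Activity was fitted bidirectionally against the DMSO negative control as baseline.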

Read-out in test [6]: Interleukin-8 (IL8), CXCL8 (gene 3576)
The test can be described thus: BSK_hDFCGF_IL8: BioMAP Diversity Plus: hDFCGF Assay for Interleukin-8 (IL8) Biomarker Activity (AID 2283058). Particulars: primary human foreskin fibroblasts; actives raise or lower the signal. Put shortly: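 ELISA read-out of IL-8 from primary human foreskin fibroblast cultures taken 24 h after dosing; values are bidirectional fits relative to DMSO vehicle.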

Test [7] in a line: BSK_hDFCGF_Proliferation: Cell Proliferation Assessment in the BioMAP Diversity Plus: hDFCGF Assay (AID 2283059).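 Further: curves fitted for both rise and fall of signal versus DMSO baseline.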 As to conditions: primary human foreskin fibroblasts. Put shortly: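 This proliferation readout used SRB total-protein staining of human foreskin fibroblasts […], normalized to DMSO with bidirectional curve fitting.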
Read-out in test [8]: Macrophage colony-stimulating factor (MCSF), CSF1 (gene 1435)
The experiment in a line: BSK_hDFCGF_MCSF: BioMAP Diversity Plus: hDFCGF Assay for Macrophage colony-stimulating factor (MCSF) Biomarker Activity (AID 2283060). As to conditions: primary human foreskin fibroblasts; actives raise or lower the signal. Put shortly:
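ELISA read-out of M-CSF in human dermal foreskin fibroblast cultures, 24 h after chemical dosing; gain or loss of signal fitted bidirectionally relative to DMSO baseline.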

A short description of test [9]: BSK_hDFCGF_SRB: Viability Assessment in the BioMAP Diversity Plus: hDFCGF Assay (AID 2283061).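 Further: cells exposed to compound for 24 h before the read.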 Particulars: primary human foreskin fibroblasts. Put shortly:
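Primary human foreskin fibroblasts; 24 h post-dose; fixed 10% TCA, stained 0.1% SRB, A560 read; total protein as overt cytotoxicity measure; curves fit bidirectionally vs DMSO control.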

Read-out in test [10]: TIMP metallopeptidase inhibitor 1 (TIMP1), TIMP1 (gene 7076)
The experiment in a line: BSK_hDFCGF_TIMP1: BioMAP Diversity Plus: hDFCGF Assay for TIMP metallopeptidase inhibitor 1 (TIMP1) Biomarker Activity (AID 2283062). Particulars: primary human foreskin fibroblasts; actives raise or lower the signal. Put shortly:
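ELISA readout of TIMP-1 from human dermal foreskin fibroblast cultures 24 h post-dosing. Curves were fitted in both directions against DMSO baseline, with SRB total-protein staining in parallel cultures as a cytotoxicity check.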

Read-out in test [11]: Monokine induced gamma interferon (MIG), CXCL9 (gene 4283)
The test can be described thus: BSK_hDFCGF_MIG: BioMAP Diversity Plus: hDFCGF Assay for Monokine induced gamma interferon (MIG) Biomarker Activity (AID 2283063). Particulars: primary human foreskin fibroblasts; actives raise or lower the signal. Put shortly:
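Fibroblasts (human foreskin, primary) dosed, 24 h, MIG by ELISA; fit bidirectional vs DMSO.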

Read-out in test [12]: Matrix Metallopeptidase 1 (MMP1), MMP1 (gene 4312)
The experiment in a line: BSK_hDFCGF_MMP1: BioMAP Diversity Plus: hDFCGF Assay for Matrix Metallopeptidase 1 (MMP1) Biomarker Activity (AID 2283064). As to conditions: primary human foreskin fibroblasts; actives raise or lower the signal. Put shortly: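 Primary human foreskin fibroblasts exposed to chemicals for 24 h; MMP1 measured by ELISA. Cytotoxicity tracked by SRB staining in parallel cultures; bidirectional fit relative to DMSO.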

Read-out in test [13]: Vascular cell adhesion molecule 1 (VCAM1), VCAM1 (gene 7412)
The test can be described thus: BSK_hDFCGF_VCAM1: BioMAP Diversity Plus: hDFCGF Assay for Vascular cell adhesion molecule 1 (VCAM1) Biomarker Activity (AID 2283065).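 On AC50: VCAM-1 protein level quantified by ELISA after 24 h chemical exposure.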 As to conditions: primary human foreskin fibroblasts; actives raise or lower the signal. The method, boiled down:
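ELISA read-out of VCAM-1 on human skin fibroblasts, 24 h post-dose; gain or loss of signal fitted bidirectionally against DMSO baseline.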

Read-out in test [14]: Plasminogen activator inhibitor-1 (PAI1), SERPINE1 (gene 5054)
The experiment in a line: BSK_hDFCGF_PAI1: BioMAP Diversity Plus: hDFCGF Assay for Plasminogen activator inhibitor-1 (PAI1) Biomarker Activity (AID 2283066). Particulars: primary human foreskin fibroblasts; actives raise or lower the signal. Put shortly:
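Human foreskin fibroblasts in the hDFCGF system were dosed with compound for 24 h; PAI-1 was quantified by ELISA. Bidirectional curve fitting used DMSO as negative control and baseline.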

Read-out in test [15]: Intercellular Adhesion Molecule 1 (ICAM1), ICAM1 (gene 3383)
The experiment in a line: BSK_KF3CT_ICAM1: BioMAP Diversity Plus: KF3CT Assay for Intercellular Adhesion Molecule 1 (ICAM1) Biomarker Activity (AID 2283067). Particulars: primary human keratinocytes with fibroblasts; actives raise or lower the signal. Put shortly:
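ELISA readout of ICAM-1; KF3CT human skin co-culture (keratinocytes + foreskin fibroblasts), 24 h post-dose; gain/loss fit vs DMSO baseline.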

Read-out in test [16]: Interferon-gamma inducible Protein 10 (IP10), CXCL10 (gene 3627)
The test can be described thus: BSK_KF3CT_IP10: BioMAP Diversity Plus: KF3CT Assay for Interferon-gamma inducible Protein 10 (IP10) Biomarker Activity (AID 2283068). As to conditions: primary human keratinocytes with fibroblasts; actives raise or lower the signal. The method, boiled down: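 Signal is secreted/surface IP-10 by ELISA in a human primary skin co-culture of keratinocytes and foreskin fibroblasts, taken 24 h post-dosing; DMSO served as negative control.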

Test [17] can be described thus: BSK_KF3CT_SRB: Viability Assessment in the BioMAP Diversity Plus: KF3CT Assay (AID 2283069).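 Further: total protein by sulforhodamine B staining as a cytotoxicity measure; read 24 h after compound addition.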 Particulars: primary human keratinocytes with fibroblasts. Put shortly: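 Human keratinocyte and foreskin fibroblast co-culture exposed to chemical for 24 h. Total protein measured in parallel cultures by 0.1% sulforhodamine B staining after 10% TCA fixation, read at 560 nm; bidirectional fit relative to DMSO.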

Read-out in test [18]: Interleukin-1 alpha (IL1a), IL1A (gene 3552)
The experiment in a line: BSK_KF3CT_IL1a: BioMAP Diversity Plus: KF3CT Assay for Interleukin-1 alpha (IL1a) Biomarker Activity (AID 2283070). As to conditions: primary human keratinocytes with fibroblasts; actives raise or lower the signal. Put shortly: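 Primary human keratinocyte plus foreskin fibroblast co-culture, dosed and measured at 24 h in 96-well plates. IL-1a level quantified by ELISA; bidirectional fit relative to DMSO.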

Read-out in test [19]: TIMP metallopeptidase inhibitor 2 (TIMP2), TIMP2 (gene 7077)
The test can be described thus: BSK_KF3CT_TIMP2: BioMAP Diversity Plus: KF3CT Assay for TIMP metallopeptidase inhibitor 2 (TIMP2) Biomarker Activity (AID 2283071). As to conditions: primary human keratinocytes with fibroblasts; actives raise or lower the signal. Put shortly:
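Human primary keratinocyte/foreskin fibroblast co-culture dosed with chemical and sampled at 24 h. TIMP-2 levels quantified by ELISA; bidirectional fitting against DMSO negative control as baseline.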

Read-out in test [20]: Transforming growth factor beta 1 (TGFb1), TGFB1 (gene 7040)
The experiment in a line: BSK_KF3CT_TGFb1: BioMAP Diversity Plus: KF3CT Assay for Transforming growth factor beta 1 (TGFb1) Biomarker Activity (AID 2283072). Particulars: primary human keratinocytes with fibroblasts; actives raise or lower the signal. The method, boiled down: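 Human keratinocyte plus foreskin fibroblast primary co-culture, dosed with chemical for 24 h. TGF-b1 quantified by ELISA. Activity fitted bidirectionally against DMSO negative control as baseline.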

One may read the AC50 as the concentration at which the activity in the assay is half-maximal.

The source made the active and inactive calls. How the source made its calls: active means hit-call score of the fitted dose curve at least 0.9, where 1 is the maximum; inactive means score below 0.9.

In the case of `O=C(O)c1cn(-c2ccc(F)cc2)c2cc(N3CCNCC3)c(F)cc2c1=O`, the outcome in test [1], in [2], in test [3], in [4], in test [5] and in test [6] was inactive. Further, the result in test [7], in test [8], in [9], in test [10], in test [11] and in [12] was inactive. For the same compound, the outcome in test [13], in test [14], in test [15], in test [16], in [17] and in [18] was inactive. The result in test [19] and in test [20] was inactive.
For `CCCCC(CC)COCCC#N` (centres undefined), the AC50 in test [1] is 20 µM (active); in test [4], 24.1 µM (active); in [7] it was 11.1 µM (active); in test [10], 20 µM (active); in [13] it was 7.05 µM (active); in test [16], 5.08 µM (active). Further, the result in test [2], in test [3], in test [5], in test [6], in test [8] and in test [9] was inactive. Moreover, the result in test [11], in test [12], in test [14], in test [15], in [17] and in test [18] was inactive. In addition, the outcome in [19] and in [20] was inactive.
As for `OC[C@H]1O[C@H](O[C@]2(CCl)O[C@H](CCl)[C@@H](O)[C@@H]2O)[C@H](O)[C@@H](O)[C@H]1Cl`, the result in test [1], in [2], in [3], in test [4], in [5] and in test [6] was inactive. The outcome in test [7], in [8], in test [9], in test [10], in [11] and in test [12] was inactive. Moreover, the result in [13], in test [14], in test [15], in test [16], in test [17] and in test [18] was inactive. Besides, in test [19], the outcome was inactive.
